High-throughput results (PubChem BioAssay)
VP16 counter – inhibits Gal4-VP16 luciferase reporter, ROR gamma counter-screen; Drosophila S2 Gal4-VP16 UAS-luciferase, luminescence, 20 h; Potency, µM (series often up to 53.6 µM), for inactives: top-dose activity, negative = inhibition, most hits filed as inhibitors; 310,000 tested, 3.5% active;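 further: Gal4-VP16 expression switched on by copper sulfate through the metallothionein promoter; potency means the concentration at half of the fitted maximal effect; nearly all actives have a fitted effect of over 50% in size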
IL-1B inflam inh – blocks inflammasome-driven IL-1 beta release. activity change, % at 57.5 µM. AID 743279. 360,000 tested, 4.7% active. THP-1 LPS/ATP IL-1B secretion, AlphaLISA, 16 h; active compounds read low; in the data active means activity change below about -50%; inconclusive means mostly about -30% to -49%
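Secreted IL-1B measured by AlphaLISA bead assay after 16 h compound exposure of THP-1 cells; compounds (final up to 57.5 uM) added 1 h before LPS (250 ng/mL) and ATP (1.25 mM) stimulation; lower signal means less secretion.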
DT40 TDP1 no CPT – qHTS for Inhibitors of human tyrosyl-DNA phosphodiesterase 1 (TDP1): qHTS in cells in absence of CPT. AID 686978, 2013. DT40 Tdp1-/- hTDP1 cells, no CPT, ATP luminescence, 48 h. Potency, µM (titrated, usually from 46.2 µM), inactives show top-dose activity change, negative = growth inhibition, most hits filed as inhibitors. 420,000 tested, 15% active; further: potency means the concentration at half of the fitted maximal effect; nearly all actives have a fitted effect of over 55% in size
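DT40 Tdp1-/-;hTDP1 cells, no CPT (DMSO vehicle only), 400 cells/well; compounds pin-transferred; ≥48 hr, 37 °C; CellTiter-Glo 30 min RT dark, luminescence read.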
LDHA block – LDHA (human) enzyme inhibition; P00338; purified LDHA, NADH/diaphorase-resazurin fluorescence; active compounds read low; activity change, % (values are at about 110 or 230 µM); 480,000 tested, 0.15% active; in the data active means activity change below about -30%; inconclusive means mostly about -25% to -30%;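 further: plate controls were DMSO wells for no effect and wells without enzyme for full effect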
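Enzyme activity of human lactate dehydrogenase 5 (2 nM; 0.06 mM NADH, 0.2 mM pyruvate, 5 min, RT) is measured via a resazurin/diaphorase fluorescence readout of residual NADH.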
DT40 TDP1 CPT – DT40-hTDP1 cell growth loss with CPT; 420,000 tested, 12% active; Potency, µM (series often up to 46.2 µM), for the others: top-dose activity change, negative = growth inhibition, actives largely listed as inhibitors; chicken DT40 Tdp1-/-;hTDP1 cells + 20 nM CPT, ATP luminescence, 48 h; further: potency means the concentration at half of the fitted maximal effect; nearly all actives have a fitted effect of over 55% in size
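Chicken DT40 Tdp1-/- cells complemented with human TDP1, 400 cells/well, exposed to compounds plus 20 nM camptothecin for at least 48 h at 37 C; viability read as ATP content by CellTiter-Glo luminescence.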
RORgamma inh – ROR gamma (mouse) transcription inhibition. AID 2551. 310,000 tested, 5.4% active. Potency, µM (doses to about 53.6 µM), inactives show at the highest dose activity change, negative = inhibition, most hits filed as inhibitors. P51450. Drosophila S2 Gal4-RORgamma UAS-luciferase reporter, 20 h; further: potency means the concentration at half of the fitted maximal effect; nearly all actives have a fitted effect of over 60% in size
Target sequence (P51450 whole entry, looked up, the tested form may be a part): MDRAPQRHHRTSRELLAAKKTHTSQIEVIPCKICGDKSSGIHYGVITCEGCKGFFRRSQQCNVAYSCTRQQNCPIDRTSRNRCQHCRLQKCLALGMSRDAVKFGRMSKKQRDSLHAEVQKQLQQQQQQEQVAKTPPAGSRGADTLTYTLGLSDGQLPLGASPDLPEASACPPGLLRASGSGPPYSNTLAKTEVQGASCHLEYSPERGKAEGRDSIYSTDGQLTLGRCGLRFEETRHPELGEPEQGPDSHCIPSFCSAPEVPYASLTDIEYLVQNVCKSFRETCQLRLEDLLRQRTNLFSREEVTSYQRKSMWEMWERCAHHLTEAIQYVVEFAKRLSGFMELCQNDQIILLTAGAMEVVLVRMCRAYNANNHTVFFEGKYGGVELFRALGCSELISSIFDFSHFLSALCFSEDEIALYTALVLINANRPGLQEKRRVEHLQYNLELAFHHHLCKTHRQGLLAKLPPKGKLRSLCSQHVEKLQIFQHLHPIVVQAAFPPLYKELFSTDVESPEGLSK
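Luciferase reporter read in Schneider cells carrying Gal4-RORγ (mouse) and UAS-Photinus luciferase; cells given compound 1 h before 700 uM copper sulfate induction, then incubated 20 h at ambient temperature.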
Starred values were filed as active, the others as inactive; ? = inconclusive; . = not tested or not shown; [ ] = dose if it differs, or a comment. Most compounds without a hit are left out; they make up all but 18% or so of the library. Unless noted, the call rests on the fitted dose curve; in most records, active means well fitted curve in the direction sought with a large enough effect; inconclusive means small, poorly fitted or top-dose-only effect, or another doubt; inactive means no such curve, though single readings can be large; an effect the other way counts as inactive or inconclusive. Unless noted, on the % scale 0 is the no-effect control and ±100 the full control effect.

SMILES	VP16 counter	IL-1B inflam inh	DT40 TDP1 no CPT	LDHA block	DT40 TDP1 CPT	RORgamma inh
OC(c1cccc(F)c1)c1ncc(-c2ccc3ccccc3c2)[nH]1 (stereo not drawn)	.	12.6	?	-16.1	?	.
COc1cc(SC)ccc1C(=O)Oc1ccc(C(C)(C)C)cc1	.	.	.	14.1	.	.
CCCC(=O)C1=C(NC(C)C(=O)O)CCCC1=O (stereo not drawn)	.	.	.	3.6	.	.
CC(C)CCOP(=O)(c1ccccc1)c1ccccc1	-13.2%	-23.5	?	-2.7	?	13.9%
CCS(=O)(=O)c1ccc(Cc2ccc(S(=O)(=O)CC)cc2)cc1	.	.	.	-3.6	.	.
CCOC(=O)C1(C)CCCN(C(=O)c2cc(F)cc(F)c2)C1 (stereo not drawn)	.	32.8	?	-3.8	?	.
CCCCOCCCNc1ncnc2c1[nH]c1ccccc12	10µM*	-94.8*	2.31µM*	-2.6	2.06µM*	?
CCOC(=O)C1CCN(C(c2cc(OC)c(OC)c(OC)c2)c2sc3nc(C)nn3c2O)CC1 (stereo not drawn)	27.7%	-10.8	-28.9%	1.1	?	7.2%
CCN(CC)CCN(Cc1cc2cc3c(cc2[nH]c1=O)OCO3)C(=S)NCc1ccco1	-11.4%	-63.4*	?	-0.1	?	-3.0%
O=C(/C=C/c1ccc(-c2ccccc2)o1)c1ccco1	.	.	.	2.1	.	.
Cc1sc2nc(CN3CCCCC3)nc(Cl)c2c1C	10.9%	-102.6*	16.4µM*	-7.4	?	-38.2%
Cc1cc(C)c2nc(C(F)(F)F)nc(N3CCN(C(=O)c4ccco4)CC3)c2c1	0.891µM*	?	?	-3.1	25.9µM*	1µM*
Cc1ccc(C(CNC(=O)c2cc(=O)c3ccc(Br)cc3o2)N2CCC(C)CC2)o1 (stereo not drawn)	.	.	.	2.5	.	.
COc1ccc(C)cc1S(=O)(=O)N1CCN(c2cccc(C(F)(F)F)c2)CC1	-1.1%	4.9	?	-4.4	-25.1%	27.6%
CCc1ccc(CNC(=O)c2ccc3c(Cl)c4c(nc3c2)CCCC4)cc1	.	.	23.1µM*	-1.8	?	.
COCCNc1nc2c(c(=O)n(C)c(=O)n2C)n1Cc1c(F)cccc1Cl	.	.	2.59µM*	-12.1	1.84µM*	.
O=C(NCCc1cccc(Cl)c1)c1ccc(Cl)c([N+](=O)[O-])c1	2.2%	-97.7*	20.6µM*	-1.1	?	44.3%
Nc1ncnc2c1ncn2[C@@H]1O[C@H](CNCc2cccc(C#Cc3ccccc3)c2)[C@@H](O)[C@H]1O	.	-4.0	?	2.9	14.6µM*	.
O=C(COC(=O)COc1ccccc1)NCc1ccco1	.	-1.7	-19.3%	-0.3	5.3%	.
CCCCCCOc1ccc2c(C)c(CCC(C)C)c(=O)oc2c1	.	.	.	10.3	.	.
Cc1ccc(C(=O)Nc2ccc3c(c2)OCCO3)cc1	10µM*	?	-19.8%	-1.5	?	10µM*
CC(C)CSC1=NSC2=NC(=O)/C(=C\c3cccs3)C(=N)N12	-14.8%	-72.5*	20.6µM*	0.2	?	?
CCOC(=O)/C=C/C(=O)Nc1ccc(Oc2ccccc2)cc1	0.2%	-72.6*	?	-7.7	?	?
Cc1ccc(-n2[nH]c(C)c(/C=N/n3c(C)nc4ccccc4c3=O)c2=O)cc1	?	36.6	23.1µM*	5.1	6.51µM*	17.8µM*
O=C(Nc1ccc2c(c1)OCCO2)c1c(F)c(F)c(F)c(F)c1F	28.1%	-14.0	?	1.0	18.4µM*	7.7%
Cc1ccc(SCc2cc(=O)[nH]c(N3CCN(c4ccccc4)CC3)n2)cc1	.	.	.	-2.5	.	.
